Assay outcomes: PubChem BioAssay, NMMLSC
RPL19A-GFP yeast – alters RPL19A-GFP fluorescence in TOR pathway yeast screen. AID 2025. percent response vs DMSO, % at 10 µM. S. cerevisiae RPL19A-GFP strain, flow cytometry, 3 h; active compounds read low. 330,000 tested, 0.3% active;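 active = percent response vs DMSO below 50%; inconclusive = fewer than 70 events counted for the yeast strain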;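 note: median channel GFP fluorescence of the barcoded RPL19A-GFP strain; ratio of sample median GFP to plate DMSO average so 100% = DMSO; lower means less RPL19A-GFP as with rapamycin TOR inhibition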
DSG3 Ab inh – inhibitors of pemphigus antibody binding to human desmoglein-3; 310,000 tested, 0.48% active; AID 588358; P32926; binding (percent of control), % at 10 µM; DSG3-coupled beads, scFv-anti-DSG3-GFP binding, flow cytometry; active compounds read low;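 active = binding more than 3 SD below its plate's average and above zero; inconclusive = below that plate limit but binding exactly zero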;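 note: hits lower antibody fragment binding to DSG3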
Target sequence (P32926 whole entry, looked up, the tested form may be a part): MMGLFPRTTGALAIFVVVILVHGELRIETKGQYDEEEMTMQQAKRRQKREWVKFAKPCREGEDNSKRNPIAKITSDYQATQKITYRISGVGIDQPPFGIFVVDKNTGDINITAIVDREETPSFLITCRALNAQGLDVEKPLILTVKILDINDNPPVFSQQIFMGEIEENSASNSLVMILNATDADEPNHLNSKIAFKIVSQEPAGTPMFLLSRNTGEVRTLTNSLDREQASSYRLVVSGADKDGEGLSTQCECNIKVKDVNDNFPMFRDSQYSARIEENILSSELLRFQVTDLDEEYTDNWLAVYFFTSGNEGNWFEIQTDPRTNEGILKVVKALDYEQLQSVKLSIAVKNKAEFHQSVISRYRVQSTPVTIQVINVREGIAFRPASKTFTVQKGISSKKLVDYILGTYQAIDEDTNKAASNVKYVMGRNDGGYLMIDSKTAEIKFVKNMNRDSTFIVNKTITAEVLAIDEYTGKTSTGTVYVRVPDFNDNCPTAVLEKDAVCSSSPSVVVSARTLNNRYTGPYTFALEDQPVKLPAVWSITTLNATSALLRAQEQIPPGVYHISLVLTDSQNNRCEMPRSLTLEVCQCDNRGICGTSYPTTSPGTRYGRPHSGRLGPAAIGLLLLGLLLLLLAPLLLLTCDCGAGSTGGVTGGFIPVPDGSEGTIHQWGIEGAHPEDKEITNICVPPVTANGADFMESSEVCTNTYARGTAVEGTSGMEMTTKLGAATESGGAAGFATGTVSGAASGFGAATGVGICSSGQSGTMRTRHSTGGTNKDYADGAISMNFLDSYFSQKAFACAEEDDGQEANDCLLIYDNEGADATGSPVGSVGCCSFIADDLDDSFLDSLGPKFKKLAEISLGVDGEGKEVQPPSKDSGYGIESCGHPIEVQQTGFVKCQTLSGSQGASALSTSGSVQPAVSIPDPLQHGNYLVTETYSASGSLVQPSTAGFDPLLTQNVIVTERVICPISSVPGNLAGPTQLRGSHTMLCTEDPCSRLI
MEP2 TOR yeast – yeast TOR pathway MEP2-GFP modulation; S. cerevisiae MEP2-GFP strain, flow cytometry GFP, 3 h; 100% = DMSO control level; GFP response vs DMSO, % at 10 µM; 330,000 tested, 0.51% active; AID 2016;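 active = GFP response versus DMSO above a set limit, roughly screen mean plus 3 SD, cut at about 180% in these data; inconclusive = fewer than 70 cells counted for a yeast strain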;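 note: median GFP fluorescence of the barcode-gated MEP2-GFP cells per well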
LAP4-GFP MLPCN – modulators of TOR pathway LAP4-GFP in S. cerevisiae | AID 2023 | S. cerevisiae LAP4-GFP multiplex, flow cytometry GFP, 3 h; median GFP as percent of DMSO wells | GFP response vs DMSO, % at 10 µM | 320,000 tested, 0.34% active;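 active = GFP response vs DMSO above a set limit, about the screen mean plus 3 SD, cut at about 150% in these data; inconclusive = under 70 cell events counted for the yeast strain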
CIT2 TOR yeast – yeast TOR pathway CIT2-GFP modulation. S. cerevisiae CIT2-GFP strain, flow cytometry, 3 h; 100 means same as DMSO wells. GFP response vs DMSO, % at 10 µM. 320,000 tested, 0.065% active;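 active = GFP response relative to DMSO above a set limit, near the screen mean plus 3 SD, cut at about 150% in these data; inconclusive = Fewer than 70 cells measured for a yeast strain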;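 note: ratio of well median GFP fluorescence to mean of DMSO wells on the plate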
AGP1-GFP MLPCN – modulators of TOR pathway AGP1-GFP in S. cerevisiae. 320,000 tested, 0.02% active. S. cerevisiae AGP1-GFP multiplex flow cytometry, 3 h; GFP as percent of DMSO wells. GFP response vs DMSO, % at 10 µM;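 active = GFP response relative to DMSO above a set limit, near screen average plus 3 SD, cut at about 150% in these data; inconclusive = fewer than 70 cells counted for the yeast strain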;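 note: median GFP channel fluorescence of the gated AGP1 strain per well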
* marks the source's active call; other numbers are inactive results; ? = inconclusive; · = not tested or not shown; + = active, no number; [ ] = remark or other dose. Compounds with a hit are over-represented: about 1.2% of the library has one in this group of screens.

SMILES	RPL19A-GFP yeast	DSG3 Ab inh	MEP2 TOR yeast	LAP4-GFP MLPCN	CIT2 TOR yeast	AGP1-GFP MLPCN
Fc1ccccc1CNCc1ccc2c(c1)OCO2	99.7	119.9	97.0	92.8	104.6	97.2
COc1ccc(C(CNC(=O)C(C)Oc2ccc(Br)cc2)N2CCCC2)cc1 (configuration not stated)	97.5	98.1	99.6	105.9	104.9	106.5
O=C(Nc1ccccc1)OCCCCCOC(=O)Nc1ccccc1	104.2	78.7*	110.5	97.2	105.1	100.7
O=C1c2ccccc2C2=Nc3ccccc3SC(c3cccc(F)c3)C12 (configuration not stated)	103.4	127.2	180.0*	118.8	101.4	93.6
COc1ccc(C(=O)Nc2cccnc2Sc2ccc(Cl)cc2)cc1	95.9	80.4*	105.1	107.6	88.3	101.8
CCc1nnc(NC(=O)CSc2nnc(C3CCCCC3)n2-c2cccc(Cl)c2)s1	48.5*	100.9	+	343.4*	199.1*	198.4*
CCC(CC)NC(=O)COn1nnc2ccc(S(=O)(=O)N3CCOCC3)cc21	95.5	97.5	98.7	106.5	89.5	107.5
CCOC(=O)N1CCN(C(=O)C2CCN(C(=O)c3ccccc3C)CC2)CC1	·	84.8	·	·	·	·
Cc1cnc(C(=O)OCC(=O)NC(C)c2ccccc2)cn1 (configuration not stated)	99.4	·	101.2	101.2	95.6	100.2
O=C(COc1ccc([N+](=O)[O-])cc1)Nc1ccc(S(=O)(=O)N2CCOCC2)cc1	58.5	105.5	398.7*[may fluoresce violet]	96.2	?	24.3
O=C(O)c1ccc(-c2nc(-c3ccccc3)c(-c3cccs3)[nH]2)cc1	110.4	100.4	104.6	105.0	111.9	104.6
CCNC(=S)N/N=C1\C(=O)c2cccc3cccc1c23	99.9	104.0	96.5	86.7	·	97.0
CC(Oc1ccc(Cl)cc1)C(=O)Nc1cccc(S(=O)(=O)N2CCCC2)c1 (configuration not stated)	·	93.3	·	·	·	·
CC(C)NC1(C#N)CCN(Cc2ccccc2)CC1	·	99.1	·	·	·	·
O=C(CNC(=O)c1ccccc1)NCCCSc1ccccc1	103.2	132.1	106.5	93.9	109.2	103.3
Cc1cccn2c(=O)c3cc(C(N)=S)c(=N)n(CCCN4CCOCC4)c3nc12	24.5*	90.5	145.6	101.2	103.1	96.0
COc1ccccc1NCC(=O)NC(=O)NC1CCCCC1	98.5	113.1	100.3	94.2	97.6	94.8
CCC(=O)OC1(C)C(=O)C=C2C=C(CCCC(=O)OC)OC=C2C1=O (configuration not stated)	93.7	98.5	87.1	88.4	88.1	90.3
COc1cccc(NC(=O)c2ccc3c(c2)CCCC3)c1	76.6	96.3	77.5	173.5*	57.4	84.3
O=C(CSc1ccc(Cl)cc1)N1N=CCC1c1ccccc1 (configuration not stated)	92.1	114.5	90.2	103.5	86.4	105.5
COc1ccc2c(c1)CCC1(C)CC(=O)C(Br)=C21 (configuration not stated)	·	102.8	·	·	·	·
Cc1ccc2nc(N3C(=O)C(O)=C(C(=O)c4cc5ccccc5o4)C3c3cccs3)sc2c1 (configuration not stated)	74.8	122.5	191.8*	103.9	93.1	24.7
COc1cccc(C(=O)Nc2ccc(NC(=O)Cc3ccccc3)cc2)c1	102.7	92.4*	93.1	83.7	95.5	98.6
CC1CCN(C(=O)COc2ncnc3ccccc23)CC1	46.4*[may fluoresce violet]	98.8	288.7*[may fluoresce violet]	73.7	?	?
Cn1c(O)c(N=NC(=O)CNC(=O)c2ccccc2)c2ccccc21	105.4	-36.5*	115.8	107.6	104.8	103.3
CSc1ccc(C=NNc2ccc(S(=O)(=O)Nc3ccccc3C(=O)O)cc2[N+](=O)[O-])cc1	95.6	72.4*	103.2	102.1	95.3	98.4
O=C(CN1C(=O)NC(c2ccccc2)(c2ccccc2)C1=O)Nc1ccc(N2CCOCC2)cc1	100.0	123.6	108.2	98.3	104.0	103.8
